# KDM4E inh: qHTS Assay for Inhibitors of Human Jumonji Domain Containing 2E (JMJD2E); Lysine-specific demethylase 4E (Homo sapiens), B2RXH2; JMJD2E catalytic domain, FDH-coupled NADH fluorescence (FDH is formaldehyde dehydrogenase); Potency, µM (doses to about 57.1 µM), for the others: at the highest dose activity change, negative = inhibition, most hits filed as inhibitors; hit rate 1.6% among 230,000; AID 2147, 2009; active = well fitted inhibition curve with a large enough effect, not every such curve was filed as active; inconclusive = small, poorly fitted or top-dose-only effect, or another doubt; inactive = no such curve, though single readings can be large or run the other way;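 note: potency is the fitted concentration of half-maximal effect; 0% = wells with enzyme and -100% = buffer wells without enzyme; nearly all actives have a fitted effect of over 50% in size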
# Target sequence (B2RXH2 1-337 limits assumed): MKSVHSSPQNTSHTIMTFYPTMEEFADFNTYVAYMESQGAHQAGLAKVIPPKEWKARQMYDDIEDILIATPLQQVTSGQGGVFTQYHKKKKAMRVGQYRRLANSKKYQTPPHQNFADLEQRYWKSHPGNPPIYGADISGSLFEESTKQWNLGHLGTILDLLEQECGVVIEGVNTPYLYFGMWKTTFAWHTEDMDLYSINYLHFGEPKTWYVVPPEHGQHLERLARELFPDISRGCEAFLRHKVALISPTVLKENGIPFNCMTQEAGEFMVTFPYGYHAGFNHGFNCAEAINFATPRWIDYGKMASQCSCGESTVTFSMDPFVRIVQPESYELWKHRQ
# Sfp inh: qHTS Assay for Inhibitors of Bacillus subtilis Sfp phosphopantetheinyl transferase (PPTase); 4'-phosphopantetheinyl transferase ffp (Bacillus subtilis), Q9F4F7; Biochemical Sfp PPTase activity, qHTS; Potency, µM, inactives show largest response in the series, negative = inhibition, hits mostly inhibitors; hit rate 3.5% among 310,000;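 note: the enzyme is Sfp with the accession as filed and its product quenches rhodamine fluorescence; potency is the fitted concentration of half-maximal effect; 0% = enzyme reaction without inhibitor and -100% = no enzyme wells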
#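 Step 1, compound plus 15 nM Sfp-PPTase, 15 min, room temperature. Step 2, add rhodamine-CoA (5 uM) and BHQ-2-YbbR (12.5 uM). Step 3, read 525/598 nm fluorescence at 0 and 30 min.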
# G9a block: qHTS Assay for Inhibitors of Histone Lysine Methyltransferase G9a. Histone-lysine N-methyltransferase EHMT2 (Homo sapiens), Q96KQ7. G9a H3K9 monomethylation, AlphaScreen, 2 h. Potency, µM (top dose mostly 102 µM), without a hit: top-dose activity, negative = inhibition, actives largely listed as inhibitors. hit rate 8.8% among 350,000; note: potency is the fitted concentration of half-maximal effect; % is set by controls: 0 for no effect and ±100 for the full control effect; nearly all actives have a fitted effect of over 75% in size
# Target sequence (Q96KQ7 913-1193 limits assumed): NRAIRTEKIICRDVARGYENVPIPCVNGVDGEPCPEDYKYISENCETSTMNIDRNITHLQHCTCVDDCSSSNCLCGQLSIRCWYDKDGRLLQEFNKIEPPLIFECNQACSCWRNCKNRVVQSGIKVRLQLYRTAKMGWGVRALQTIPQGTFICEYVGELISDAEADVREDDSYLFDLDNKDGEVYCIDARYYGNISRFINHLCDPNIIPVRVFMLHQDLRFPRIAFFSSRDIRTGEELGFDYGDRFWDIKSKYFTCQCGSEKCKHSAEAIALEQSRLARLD
#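 Using a bead-based AlphaScreen, monomethylated H3K9 product from 2 h room-temperature reactions (G9a 20 nM, peptide 500 nM, SAM 20 uM) was detected with 0.5 ug/mL rabbit anti-H3K9me1 antibody.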
# LMNA splice mod: qHTS Assay for Modulators of Lamin A Splicing | Potency, µM (doses to about 46.1 µM), without a hit: at the top dose ratio change, negative = inhibition, most hits filed as inhibitors | hit rate 0.01% among 200,000 | HeLa LMNA splicing GFP/RFP minigene ratio, 48 h; active = well fitted inhibition curve with a large enough effect in the signal ratio, with a control signal flat, not every such curve was filed as active; inconclusive = small, poorly fitted or top-dose-only effect, or effect the other way, or a change in a side signal; the % refers to the signal ratio; note: potency is the fitted concentration of half-maximal effect; % is set by controls: 0 for no effect and ±100 for the full control effect
#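 S3 HeLa stable clones carrying a lamin A-EGFP splicing minigene plus DsRed2 were seeded at 600 cells/well in Opti-MEM with 2% FBS, pin-dosed and incubated 48 h at 37°C. Acumen cytometry (488 nm) gave the GFP/RFP total-intensity ratio.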
# ALDH1A1 inh: qHTS Assay for Inhibitors of Aldehyde Dehydrogenase 1 (ALDH1A1) | AID 1030, 2008 | Aldehyde dehydrogenase 1A1 (Homo sapiens), P00352 | Potency, µM (doses to about 75.3 µM), for the others: top-dose activity, negative = inhibition, usual class: inhibitors | Purified ALDH1A1, NADH fluorescence, propionaldehyde substrate | hit rate 7.3% among 220,000; active = well fitted inhibition curve with a large enough effect, not every such curve was filed as active; inconclusive = small, poorly fitted or top-dose-only effect, or another doubt; inactive = no such curve, though single readings can be large or run the other way;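 note: potency is the fitted concentration of half-maximal effect; plate controls were no enzyme wells and a reference inhibitor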
# miR-21 act: qHTS Assay for Modulators of miRNAs and/orActivators of miR-21; HeLa miR-21 FLuc reporter, luciferase, 48 h; Potency, µM (top dose mostly 38.3 µM), without a hit: at the highest dose activity change, positive = activation, hits mostly activators; 340,000 tested, under 10 active; AID 2288, 2010;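 note: % of control where 0% means no effect; miR-21 action dims this reporter so a rising signal means less miR-21 action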
#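 Compounds were titrated across several concentrations (up to approximately 40 uM) and incubated 48 hours with HeLa miR-21-FLuc reporter cells (miR-21 target sequence downstream of FLuc, endogenous miR-21). Readout was firefly luciferase luminescence after lytic detection reagent.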
# Active calls of the source: *; ? = inconclusive; nt = no result given; [ ] = dose if it differs, or a comment. In the library only some 13% were active in any assay of this set; here they are far more common. Unless noted, calls come from the whole dose curve; as a rule, active = well fitted curve in the direction sought with a large enough effect; inconclusive = small, poorly fitted or top-dose-only effect, or another doubt; inactive = no such curve, though single readings can be large; an effect the other way counts as inactive or inconclusive.
SMILES,KDM4E inh,Sfp inh,G9a block,LMNA splice mod,ALDH1A1 inh,miR-21 act
CCN1CCCC1CN(Cc1cc2cc(C)cc(C)c2[nH]c1=O)C(=O)Nc1ccccc1OC (stereo not drawn),-24%,-18%,50µM*,?,?,-2%
CCOc1ccc(/C=N/Nc2ccccn2)cc1,-16%,-24%,?,nt,8%,-43%
CC(=O)Nc1c(C)nn(-c2ccccc2)c1N1CCC(C(=O)NCc2cccc(F)c2)CC1,nt,nt,-23%[59 µM],1%[46 µM],nt,-8%
O=C(CCCOc1ccccc1)Nc1cccc(S(=O)(=O)N2CCCCCC2)c1,nt,nt,25%[59 µM],nt,nt,nt
Cc1cccn2c(=O)c(C(=O)NCc3cccc(F)c3)cnc12,nt,nt,37%[59 µM],?,nt,-27%
COCCCNC1=C(Cl)C(=O)c2ccccc2C1=O,-24%,1%,40µM*,nt,nt,-3%
O=C1/C(=C/c2ccncc2)SC(=S)N1N1CCOCC1,?,56µM*,-124%[59 µM],nt,nt,3%
Cc1ccc2sc(C)[n+](CCO)c2c1,-8%,45µM*,28µM*,nt,-1%,-1%
O=C(O)c1ccc2c(c1)C(=O)N(Cc1ccco1)C2=O,nt,0%,56µM*,nt,nt,0%
CC(=O)Nc1ccc(-c2csc(NCc3ccccc3)n2)cc1,-18%,-13%,35µM*,?,?,-43%
Cc1nn(CC(=O)NCC(C)c2ccccc2)c(=O)c2cc3ccccc3n12 (stereo not drawn),nt,nt,0%[59 µM],nt,nt,-2%
O=C(CSc1n[nH]c(=O)n1C1CC1)NCc1ccccc1,5%,-2%,?,nt,nt,10%
Cc1cc(NC(=O)CSc2nnnn2-c2ccccc2C)no1,nt,4%,20%,nt,nt,-25%
O=C(CCn1c(=O)c2cccn2c2cccnc21)N1CCN(c2cccc(C(F)(F)F)c2)CC1,nt,nt,-36%[59 µM],nt,nt,?
CCCCCCCCCCC[N+](C)(C)CC/C=C1/c2ccccc2Sc2ccc(Cl)cc21,nt,40µM*,35µM*,nt,nt,?
O=C1C2CCCN2C(c2ccco2)N1c1ccc(F)cc1 (stereo not drawn),-11%,16%,-30%,12%[9.22 µM],3%,-1%
C=C(C)COc1ccc(-c2ncncc2Oc2ccc(OC)cc2)c(O)c1,4%,6%,?,11%,20µM*,3%
COc1ccc(OC)c(NC(=O)CSc2ccc(-c3cccnc3)nn2)c1,nt,5%,-1%,nt,nt,-9%
COc1ccc(C)cc1Nc1n[n+](C)c(-c2c3ccccc3cc3ccccc23)s1,nt,12%,45µM*,nt,nt,-1%
O=C(N/N=C/c1ccc(O)c(O)c1)N/N=C/c1ccc(O)c(O)c1,nt,?,45µM*,nt,nt,-57%
O=C1CC(c2ccccc2)c2cc(O)ccc2O1 (stereo not drawn),-19%,?,3.5µM*,-9%,?,-1%
N#Cc1ccccc1S(=O)(=O)Nc1ccc2c(c1)C(=O)OC2,5%,11%,-46%,nt,nt,-3%
CC1CN(c2ccc([N+](=O)[O-])c(NCCOc3ccccc3)c2)CC(C)N1 (stereo not drawn),nt,-5%,?,nt,nt,14%
O=C1C2ON(c3ccccc3)C(c3ccccc3F)C2C(=O)N1c1ccccc1 (stereo not drawn),-1%,0%,8%[59 µM],-6%,-9%,-1%
CN(C)CCCN(C(=O)c1ccc2c(c1)CCCC2)c1nc2ccc(F)cc2s1,2%,-22%,45µM*,?,-3%,-19%
SMILES,KDM4E inh,Sfp inh,G9a block,LMNA splice mod,ALDH1A1 inh,miR-21 act
C=CCOC(=O)C1=C(C)NC(SC)=C(C#N)C1c1cccs1 (stereo not drawn),-2%,5%,48%,10%,?,17%
Cc1ccccc1-n1c(Cn2c(=O)sc3ccccc32)nnc1SCC(=O)N1CCOCC1,-3%,18%,-15%,3%,11%,-4%
Cc1ccc(-c2nc(CCNC(=O)c3ccco3)cs2)cc1,nt,nt,-21%,nt,nt,nt
CC(C)CCn1c(=O)c2cccnc2n(CC(=O)Nc2ccc(F)cc2)c1=O,nt,nt,4%[59 µM],nt,nt,10%
C/C(=N/NC(=O)CNC(=O)c1cccnc1)c1ccc(Cl)c(Cl)c1,nt,0%,13%,nt,nt,-6%
O=S(=O)(Nc1cccc(-n2cnnn2)c1)c1ccccc1C(F)(F)F,nt,-9%,77%[59 µM],nt,nt,1%
CCN1CCCC1CN(Cc1cc2ccc(C)cc2[nH]c1=O)C(=S)Nc1ccc(OC)cc1OC (stereo not drawn),1%,-16%,-14%,-13%,20µM*,-1%
COc1ccc(C2C(C(C)=O)=C(O)C(=O)N2CCCn2ccnc2)cc1OC (stereo not drawn),-1%,4%,50µM*,5%,-3%,-6%
Cc1ccccc1OC(=O)n1c(=S)oc2cc(Cl)ccc21,28µM*,-23%,1.1µM*,-10%,7.1µM*,2%
O=[N+]([O-])c1ccccc1S(=O)(=O)N(CC1CO1)c1ccccc1 (stereo not drawn),nt,14%,-14%,nt,nt,2%
CSC1=NC(C)(C)C=C(/C=C/c2ccc(Cl)cc2)N1,-14%,40µM*,28µM*,?,20µM*,17%
CCn1c(-c2ccccc2SC)n[nH]c1=S,?,8%,14µM*,-2%[46 µM],-2%,-1%
O=C(NCc1ccco1)c1ccc2c(c1)C(=O)c1ccccc1-2,0%,11µM*,?,23%,28µM*,-33%
Cc1cc([N+](=O)[O-])cc2c1NC(c1ccccn1)C1CC=CC21 (stereo not drawn),-15%,16%,-1%,14%[46 µM],-4%,-2%
Cc1ccc(C)c(N2CCN(C(=O)CN3C(=O)COc4ccc(S(=O)(=O)N5CCOCC5)cc43)CC2)c1,nt,nt,-7%[59 µM],nt,nt,-3%
COc1ccc2[nH]c(=O)c(CN(c3ccccc3OC)S(=O)(=O)c3ccccc3)cc2c1,nt,4%,56µM*,nt,nt,17%
Nc1ncnc2c1ncn2[C@@H]1O[C@H](COP(=O)(O)OP(=O)(O)OC[C@H]2OC(O)[C@H](O)[C@@H]2O)[C@@H](O)[C@H]1O (stereo partly drawn),nt,16%,17%[59 µM],nt,-5%,nt
